These results are taken from PubChem BioAssay (Tox21).

Experiment [1] deals with Estrogen receptor beta (Homo sapiens) (UniProt Q92731). Kind of experiment: qHTS assay to identify small molecule agonists of the estrogen receptor beta (ER-beta) signaling pathway (AID 1259377; active = well fitted activation curve with a large enough effect in the signal ratio in the repeat runs, not every such curve was filed as active; the % refers to the signal ratio). The method, boiled down:
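Reporter cells (HEK293T, ER-beta-UAS-bla) receive compounds or DMSO after a 6 hr pre-incubation. They then incubate 16 hr at 37C/5% CO2, and fluorescence from LiveBLAzer B/G substrate is measured after 2 hours at room temperature.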

Experiment [2] shares this target. Kind of experiment: qHTS assay to identify small molecule antagonists of the estrogen receptor beta (ER-beta) signaling pathway (AID 1259378; active = well fitted inhibition curve with a large enough effect in the signal ratio in the repeat runs, not every such curve was filed as active; the % refers to the signal ratio). The method, boiled down:
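ER-beta-UAS-bla HEK293T cells in 2% charcoal-stripped FBS medium treated with compound plus 1nM final 17-beta-estradiol for 16 hr at 37C. Beta-lactamase reporter read by FRET substrate fluorescence after 2 hours at room temperature.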

Experiment [3] can be described thus: qHTS assay to identify small molecule agonists of the androgen receptor (AR) signaling pathway in the presence of an antagonist - cell viability counter screen (AID 1259379).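 Also: MDA-kb2 human breast cancer cells carrying an MMTV luciferase reporter; series mostly up to about 92 µM; nearly all actives have a fitted effect of over 25% in size.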 In outline:
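Counter screen for cell viability run in parallel with the AR agonist-mode luciferase assay. MDA-kb2 cells were co-treated with nilutamide (3.0uM final) and compounds, then incubated 16 hr at 37C, and CellTiter-Fluor fluorescence was measured.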

Experiment [4] in a line: qHTS assay to identify small molecule agonists of the estrogen receptor beta (ER-beta) signaling pathway - cell viability counter screen (AID 1259380). Also: nearly all actives have a fitted effect of over 30% in size. The method, boiled down: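 In this qHTS counter screen, HEK293T cells carrying an ER-beta/UAS beta-lactamase reporter, grown in 2% charcoal-stripped FBS, received compound for 16 hr; ATP-based CellTiter-Glo luminescence was then read after 30 min at room temperature.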

A short description of experiment [5]: qHTS assay to identify small molecule antagonists of the estrogen receptor beta (ER-beta) signaling pathway - cell viability counter screen (AID 1259382). Also: series mostly up to about 92 µM; nearly all actives have a fitted effect of over 55% in size. The method, boiled down:
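HEK293T ER-beta-UAS-bla, 2% charcoal-stripped FBS; compounds + 1nM E2 16 hr 37C; CellTiter-Glo luminescence, 30 min RT.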

A short description of experiment [6]: qHTS assay to identify small molecule agonists or antagonists of the thyroid stimulating hormone receptor (TSHR) signaling pathway - wild type cell line counter screen (AID 1259384; calls by dose curve). In outline:
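Wild-type Hek293 cells, 800/well, 18 h at 37C, then compound with Ro20-1724 for 30 min RT. cAMP by HTRF (cAMP-d2/anti-cAMP cryptate), 1 h RT, fluorescence read. 15 concentrations, triplicates.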

Experiment [7] concerns the target Thyrotropin receptor (Homo sapiens) (UniProt P16473). Kind of experiment: qHTS assay to identify small molecule antagonists of the thyroid stimulating hormone receptor (TSHR) signaling pathway (AID 1259385; calls by dose curve; also: nearly all actives have a fitted effect of over 20% in size). The method, boiled down:
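TSHR-HEK293 cells (800/well) plated 18 h, then compounds with Ro20-1724 and TSH at 1.5 ng/mL final, 30 min at room temperature. cAMP quantified by HTRF (cAMP-d2/anti-cAMP-cryptate, 1 h); 15 concentrations in triplicate.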

A short description of experiment [8]: qHTS assay to identify small molecule agonists of the estrogen receptor alpha (ER-alpha) signaling pathway in the presence of an antagonist - cell viability counter screen (AID 1259386).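 Also: series mostly up to about 92 µM; cells exposed to compounds for 22 h at 37 °C before the viability read; nearly all actives have a fitted effect of over 30% in size.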 The method, boiled down:
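Steps: 5-day stripped-FBS culture; seed and incubate 24hr; add ICI-182,780 (10.0nM final); pin 15-point compound titration; incubate 22hr at 37C; add CellTiter-Fluor at 21hr; read fluorescence.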

Experiment [9] addresses Progesterone receptor (Homo sapiens) (UniProt P06401). The experiment can be described thus: qHTS assay to identify small molecule agonists of the progesterone receptor (PR) signaling pathway (AID 1346784; calls by dose curve; also: nearly all actives have a fitted effect of over 30% in size; also: potency is read from the fitted curve at half-maximal effect). In outline: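 Reporter assay, GripTite PR-UAS-bla HEK 293T cells: 16 hr exposure to DMSO-dissolved compounds at 37C, 5% CO2, in steroid-depleted (2% charcoal-stripped FBS) medium; beta-lactamase measured by FRET fluorescence.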

Experiment [10] shares this target. Kind of experiment: qHTS assay to identify small molecule antagonists of the progesterone receptor (PR) signaling pathway (AID 1346795; active = well fitted inhibition curve with a large enough effect in the signal ratio in the repeat runs, not every such curve was filed as active; the % refers to the signal ratio; also: potency is read from the fitted curve at half-maximal effect). The method, boiled down: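 Stimulus R5020 at 1 nM final; cells HEK293T PR-UAS-bla; medium with 2% charcoal-stripped FBS; compound exposure 16 hr at 37C, 5% CO2; detection by FRET beta-lactamase substrate, 2 hr, room temperature.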

Experiment [11] is described as follows: qHTS assay to identify small molecule antagonists of the progesterone receptor (PR) signaling pathway - cell viability counter screen (AID 1346798). Also: series mostly up to about 92 µM; nearly all actives have a fitted effect of over 50% in size. The method, boiled down:
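In the same plates used for the beta-lactamase readout, cell viability of compound- and R5020-treated PR-UAS-bla HEK293T cells (16 hr, 37C) was assessed by CellTiter-Glo luminescence.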

The nature of experiment [12]: qHTS assay to identify small molecule agonists of the progesterone receptor (PR) signaling pathway - cell viability counter screen (AID 1346799; calls by dose curve; also: nearly all actives have a fitted effect of over 45% in size). The method, boiled down:
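Multiplexed viability read: CellTiter-Glo luminescence, 30 min RT, following LiveBLAzer FRET measurement on PR-UAS-bla HEK293T cells exposed to compounds 16 hr.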

Experiment [13] can be described thus: qHTS assay to identify small molecule antagonists of the TGF-beta/Smad signaling pathway - cell viability counter screen (AID 1346824). Also: nearly all actives have a fitted effect of over 50% in size. In outline: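 SBE-bla HEK 293T cells, incubated overnight, then compound plus 0.25 ng/mL TGF-beta1 (stock added) for 5 hr at 37 C. Viability was read in the same wells by CellTiter-Glo luminescence after 30 min at room temperature.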

Experiment [14] in a line: qHTS assay to identify small molecule agonists of the TGF-beta/Smad signaling pathway - cell viability counter screen (AID 1346829). Also: top concentration of the series differs between compounds; nearly all actives have a fitted effect of over 45% in size. In outline: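 SBE-bla HEK 293T cells plated overnight, compound exposure 5 hr at 37 C. Viability read in the same wells by CellTiter-Glo luminescence after 30 min at room temperature, following the beta-lactamase read.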
A short description of experiment [15]: qHTS assay to identify small molecule agonists of the TGF-beta/Smad signaling pathway (AID 1346859; active = well fitted activation curve with a large enough effect in the signal ratio in the repeat runs, not every such curve was filed as active; the % refers to the signal ratio; also: series mostly up to about 77 µM). In outline:
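Screening used HEK 293T SBE-bla cells at 4,000/well. Test agents: 5 hr, 37 C. Detection: FRET substrate, 2 hr RT, then excitation 405 nm with emissions at 460 and 530 nm.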

Experiment [16] addresses Thyrotropin-releasing hormone receptor (Homo sapiens) (UniProt P34981). Kind of experiment: qHTS assay to identify small molecule antagonists of the thyrotropin-releasing hormone receptor (TRHR) signaling pathway (AID 1346877; active = well fitted inhibition curve with a large enough effect in the repeat runs, not every such curve was filed as active; also: series mostly up to about 51 µM). The method, boiled down:
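Human TRHR in HEK293 cells; inhibition of the intracellular calcium rise triggered by 1 nM TRH was followed by fluorescence over 3 min. Compounds were run at 15 concentrations, three replicates each.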

For experiment [17] the target is unchanged. The experiment can be described thus: qHTS assay to identify small molecule agonists of the thyrotropin-releasing hormone receptor (TRHR) signaling pathway (AID 1346891; calls by dose curve; also: series mostly up to about 58 µM). In outline:
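Readout was intracellular calcium fluorescence in TRHR-Hek293 cells. Cells were incubated 18 h, dye-loaded 2 h at 37 °C, and treated with compound in agonist mode.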

The nature of experiment [18]: Human pregnane X receptor (PXR) small molecule agonists, qHTS cell viability counter screen (AID 1346977). Also: nearly all actives have a fitted effect of over 50% in size. In outline: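 In each well, the PXR reporter HepG2 line was checked for viability: CellTiter-Fluor reagent added 23hr post-dosing, fluorescence read after 1hr incubation at 37C.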
In experiment [19] the target is Androgen receptor (Homo sapiens) (UniProt P10275). Kind of experiment: qHTS assay to identify small molecule agonists of the androgen receptor (AR) signaling pathway in the presence of an antagonist (AID 1259381; calls by dose curve; also: nearly all actives have a fitted effect of over 15% in size). The method, boiled down:
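AR antagonist background: nilutamide 3.0uM final. Cell line: MDA-kb2, MMTV-driven luciferase, responsive to both AR and GR. Exposure 16hr, 37C, no CO2; ONE-Glo luminescence.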

Where “and” joins values, the source holds several entries; their conditions need not be identical. Equal values may be shown once. Inconclusive results are not listed. Calls of active or inactive are those of the source. Unless noted, calls follow the shape of the dose curve; as a rule, active = well fitted curve in the direction sought with a large enough effect in the repeat runs; inconclusive = weak or mixed curves; inactive = no such curve, though single readings can be large; an effect the other way counts as inactive or inconclusive.

Chain of Estrogen receptor beta (Homo sapiens) (Q92731 whole entry, looked up): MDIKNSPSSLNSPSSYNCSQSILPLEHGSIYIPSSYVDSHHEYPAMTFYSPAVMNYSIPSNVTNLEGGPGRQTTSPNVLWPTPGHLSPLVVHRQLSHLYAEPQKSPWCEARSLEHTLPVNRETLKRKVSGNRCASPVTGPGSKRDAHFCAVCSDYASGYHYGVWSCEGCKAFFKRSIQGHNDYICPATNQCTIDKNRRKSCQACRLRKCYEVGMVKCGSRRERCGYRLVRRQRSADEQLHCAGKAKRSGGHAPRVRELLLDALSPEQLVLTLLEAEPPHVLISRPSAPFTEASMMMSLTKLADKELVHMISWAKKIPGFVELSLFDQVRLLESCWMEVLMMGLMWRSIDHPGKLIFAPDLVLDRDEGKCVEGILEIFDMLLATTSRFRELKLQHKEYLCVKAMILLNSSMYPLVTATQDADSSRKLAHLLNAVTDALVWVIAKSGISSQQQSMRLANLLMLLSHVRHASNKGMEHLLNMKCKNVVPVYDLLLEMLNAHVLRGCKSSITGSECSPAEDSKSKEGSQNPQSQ
Chain of Thyrotropin-releasing hormone receptor (Homo sapiens) (P34981 whole entry, looked up): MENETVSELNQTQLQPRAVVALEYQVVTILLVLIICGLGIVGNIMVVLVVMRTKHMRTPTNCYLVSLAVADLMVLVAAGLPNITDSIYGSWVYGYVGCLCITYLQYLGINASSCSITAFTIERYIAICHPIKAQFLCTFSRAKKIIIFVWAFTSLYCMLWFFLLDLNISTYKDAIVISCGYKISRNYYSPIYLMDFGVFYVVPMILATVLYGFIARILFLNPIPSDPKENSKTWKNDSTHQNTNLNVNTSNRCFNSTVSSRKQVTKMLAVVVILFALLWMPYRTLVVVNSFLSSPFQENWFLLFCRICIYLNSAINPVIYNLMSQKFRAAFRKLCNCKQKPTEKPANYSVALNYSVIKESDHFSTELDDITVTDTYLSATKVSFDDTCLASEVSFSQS
Chain of Progesterone receptor (Homo sapiens) (P06401 whole entry, looked up): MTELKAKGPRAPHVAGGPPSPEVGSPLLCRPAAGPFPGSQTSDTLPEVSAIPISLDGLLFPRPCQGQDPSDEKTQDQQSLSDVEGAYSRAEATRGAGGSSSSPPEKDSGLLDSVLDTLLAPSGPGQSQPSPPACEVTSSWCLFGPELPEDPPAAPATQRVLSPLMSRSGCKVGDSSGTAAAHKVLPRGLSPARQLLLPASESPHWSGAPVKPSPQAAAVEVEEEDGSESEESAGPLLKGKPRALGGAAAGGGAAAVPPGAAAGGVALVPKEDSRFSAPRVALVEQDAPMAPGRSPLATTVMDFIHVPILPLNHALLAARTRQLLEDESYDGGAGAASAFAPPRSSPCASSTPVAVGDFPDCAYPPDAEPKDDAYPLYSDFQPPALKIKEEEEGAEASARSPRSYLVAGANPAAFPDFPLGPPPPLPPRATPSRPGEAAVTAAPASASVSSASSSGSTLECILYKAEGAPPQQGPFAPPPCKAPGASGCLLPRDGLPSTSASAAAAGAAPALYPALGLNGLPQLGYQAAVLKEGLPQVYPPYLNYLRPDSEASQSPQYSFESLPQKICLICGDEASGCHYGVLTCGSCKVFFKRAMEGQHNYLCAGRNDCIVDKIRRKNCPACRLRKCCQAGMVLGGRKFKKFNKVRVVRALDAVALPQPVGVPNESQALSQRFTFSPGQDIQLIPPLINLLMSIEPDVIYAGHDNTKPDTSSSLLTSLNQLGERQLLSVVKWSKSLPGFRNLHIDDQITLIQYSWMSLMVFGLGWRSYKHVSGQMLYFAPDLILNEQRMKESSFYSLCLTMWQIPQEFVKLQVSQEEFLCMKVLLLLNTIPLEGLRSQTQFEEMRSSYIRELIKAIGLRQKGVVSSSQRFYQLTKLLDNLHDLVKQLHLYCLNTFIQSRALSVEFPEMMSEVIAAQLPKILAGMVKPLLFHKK
Chain of Androgen receptor (Homo sapiens) (P10275 whole entry, looked up): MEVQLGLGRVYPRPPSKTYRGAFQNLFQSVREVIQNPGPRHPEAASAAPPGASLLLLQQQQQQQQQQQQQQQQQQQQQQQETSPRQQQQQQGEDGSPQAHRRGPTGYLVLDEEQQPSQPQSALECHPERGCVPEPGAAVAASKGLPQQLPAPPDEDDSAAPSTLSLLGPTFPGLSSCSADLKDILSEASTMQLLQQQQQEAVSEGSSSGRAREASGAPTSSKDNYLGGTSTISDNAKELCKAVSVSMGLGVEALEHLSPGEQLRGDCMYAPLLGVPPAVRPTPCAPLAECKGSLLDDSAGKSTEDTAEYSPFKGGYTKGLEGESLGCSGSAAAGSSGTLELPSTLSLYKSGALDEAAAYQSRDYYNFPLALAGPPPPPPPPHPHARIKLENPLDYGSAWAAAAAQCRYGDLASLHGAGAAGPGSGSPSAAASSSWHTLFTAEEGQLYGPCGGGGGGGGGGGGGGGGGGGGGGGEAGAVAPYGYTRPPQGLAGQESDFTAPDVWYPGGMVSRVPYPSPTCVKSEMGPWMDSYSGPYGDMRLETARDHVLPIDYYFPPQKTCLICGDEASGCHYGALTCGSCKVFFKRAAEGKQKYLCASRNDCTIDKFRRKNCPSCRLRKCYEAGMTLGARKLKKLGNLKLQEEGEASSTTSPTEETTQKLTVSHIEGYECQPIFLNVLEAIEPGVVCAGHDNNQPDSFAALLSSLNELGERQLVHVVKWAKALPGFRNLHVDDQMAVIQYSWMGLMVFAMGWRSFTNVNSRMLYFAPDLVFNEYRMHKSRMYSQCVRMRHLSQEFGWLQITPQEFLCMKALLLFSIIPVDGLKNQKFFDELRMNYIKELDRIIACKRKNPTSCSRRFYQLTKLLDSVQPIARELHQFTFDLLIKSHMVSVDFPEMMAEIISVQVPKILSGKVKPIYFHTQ
Chain of Thyrotropin receptor (Homo sapiens) (P16473 whole entry, looked up): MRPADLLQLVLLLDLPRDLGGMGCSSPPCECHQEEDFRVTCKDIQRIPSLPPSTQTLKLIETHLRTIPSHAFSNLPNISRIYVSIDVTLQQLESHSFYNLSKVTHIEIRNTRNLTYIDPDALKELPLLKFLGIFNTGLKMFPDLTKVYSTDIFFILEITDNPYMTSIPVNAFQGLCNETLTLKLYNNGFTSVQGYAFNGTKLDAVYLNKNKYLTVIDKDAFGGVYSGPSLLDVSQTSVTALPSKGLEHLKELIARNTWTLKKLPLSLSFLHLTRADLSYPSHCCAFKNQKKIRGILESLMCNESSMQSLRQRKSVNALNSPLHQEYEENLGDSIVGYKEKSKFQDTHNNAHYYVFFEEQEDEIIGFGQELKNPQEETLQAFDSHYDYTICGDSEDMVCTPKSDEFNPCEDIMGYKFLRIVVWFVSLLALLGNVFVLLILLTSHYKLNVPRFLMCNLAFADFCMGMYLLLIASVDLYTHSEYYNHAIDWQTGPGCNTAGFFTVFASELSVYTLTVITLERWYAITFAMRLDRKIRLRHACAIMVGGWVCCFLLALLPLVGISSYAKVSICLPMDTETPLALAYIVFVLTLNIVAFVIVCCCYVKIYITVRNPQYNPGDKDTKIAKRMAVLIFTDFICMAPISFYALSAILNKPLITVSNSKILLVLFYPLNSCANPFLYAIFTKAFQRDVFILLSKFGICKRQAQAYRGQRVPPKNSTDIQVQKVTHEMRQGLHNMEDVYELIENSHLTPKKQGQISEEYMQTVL

On to `CCCCC(CC)COCC1CO1` (stereo not given), for which the Potency result in [1], in [2], in [3], in experiment [4], in [5] and in experiment [7] was “inactive” in each case. Also, the Potency entry in experiment [8], in experiment [9], in experiment [10], in [11], in experiment [12] and in experiment [13] was “inactive” in each case. Besides, the Potency entry in experiment [14], in experiment [16], in [17] and in experiment [18] was “inactive” throughout. Moreover, the result in experiment [6] and in experiment [15] was inactive.
Regarding `O=c1oc(=O)c2cc3c(=O)oc(=O)c3cc12`, the Potency entry in experiment [1], in experiment [2], in [3], in experiment [4], in [5] and in experiment [8] was “inactive” throughout. The Potency result in experiment [9], in experiment [10], in experiment [11], in [13], in experiment [14] and in experiment [16] was “inactive” in each case. Moreover, the Potency result in [17] and in experiment [18] was “inactive” in each case. Moreover, the result in [15] was inactive.
Regarding `O=C(OCc1ccccc1)c1ccccc1O`, the Potency result in experiment [1], in experiment [2], in experiment [3], in [4], in experiment [5] and in experiment [8] was “inactive” throughout. Further, the Potency result in experiment [9], in [10], in [11], in [12], in experiment [13] and in [14] was “inactive” each time. Besides, the Potency entry in experiment [16], in [17] and in experiment [18] was “inactive” each time. The molecule was classed as inactive in experiment [6] and in experiment [15].
On to `COc1c(Cl)c(Cl)c(Cl)c(Cl)c1Cl`, for which the Potency result in experiment [1], in experiment [2], in experiment [3], in experiment [4], in experiment [5] and in experiment [8] was “inactive” throughout. Moreover, the Potency result in experiment [9], in experiment [10], in experiment [11], in experiment [12], in experiment [13] and in experiment [14] was “inactive” each time. In addition, the Potency result in [16], in experiment [17] and in [18] was “inactive” each time. The molecule was classed as inactive in [6] and in experiment [15].
As for `CC(C)OC(=O)C(C)(C)Oc1ccc(C(=O)c2ccc(Cl)cc2)cc1`, the Potency entry in [1], in experiment [3], in experiment [4], in [5], in [8] and in [9] was “inactive” in each case. The Potency result in experiment [11], in [13], in [14] and in experiment [18] was “inactive” each time. Besides, the outcome in experiment [19], in experiment [6] and in [15] was inactive. In addition, the Potency in experiment [10] was 17.2 µM (active) and 21.1 µM (active).
Turning to `C[C@]12CC[C@H]3[C@@H](CCC4=CC(=O)CC[C@@]43C)[C@@H]1CC[C@@H]2C(=O)CO`, the Potency entry in experiment [1], in experiment [2], in experiment [3], in experiment [5], in experiment [8] and in [10] was “inactive” throughout. The Potency result in experiment [11], in experiment [13], in experiment [14], in experiment [16], in experiment [17] and in [18] was “inactive” each time. Further, in [9], the Potency was 237 nM (active). The outcome in [15] was inactive.
Turning to `O=P(O)(O)O`, the Potency result in experiment [1], in [2], in experiment [3], in [4], in experiment [5] and in [8] was “inactive” each time. For the same molecule, the Potency entry in [9], in [10], in experiment [11], in experiment [12], in [13] and in experiment [14] was “inactive” throughout. Further, the Potency result in experiment [16], in [17] and in experiment [18] was “inactive” each time. Moreover, the molecule was called inactive in experiment [6] and in experiment [15].
Regarding `NC=O`, the Potency result in experiment [1], in [2], in [3], in experiment [4], in experiment [5] and in [8] was “inactive” each time. The Potency result in experiment [9], in [10], in experiment [11], in [13], in [14] and in experiment [18] was “inactive” throughout. For the same molecule, the result in experiment [15] was inactive.
